In PubChem BioAssay AID652015 (National Center for Advancing Translational Sciences (NCATS), 2013):
Results filed as inconclusive are left out. The source made the active and inactive calls. Calls come from the whole dose curve; as a rule, active = well fitted inhibition curve with a large enough effect; inconclusive = small, poorly fitted or top-dose-only effect; inactive = no such curve, though single readings can be large or run the other way.

Each compound was assayed against Coelenterazine h 2-monooxygenase (Renilla reniformis) (UniProt P27652) (assay: qHTS Assay for Inhibitors of Sea Pansy Luciferase from the GSK Published Protein Kinase Inhibitor Set). Details: purified Renilla luciferase, luminescence; series mostly up to 57.5 µM.
Sequence of Coelenterazine h 2-monooxygenase (Renilla reniformis) (P27652 whole entry, looked up): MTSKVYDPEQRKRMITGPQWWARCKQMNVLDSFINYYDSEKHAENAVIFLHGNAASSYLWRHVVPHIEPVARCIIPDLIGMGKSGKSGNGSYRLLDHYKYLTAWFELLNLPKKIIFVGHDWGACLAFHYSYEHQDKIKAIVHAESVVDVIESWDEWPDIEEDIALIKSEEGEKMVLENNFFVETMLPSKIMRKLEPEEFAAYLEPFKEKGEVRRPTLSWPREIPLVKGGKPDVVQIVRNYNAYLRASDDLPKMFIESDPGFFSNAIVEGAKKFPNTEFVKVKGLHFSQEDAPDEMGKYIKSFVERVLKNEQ
Outline: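 Purified R. reniformis luciferase (1 nM final) with 5 uM coelenterazine h in 50 mM Tris acetate pH 7.5, 100 uM NaCl, 0.01% Tween-20, 0.05% BSA. A titration, about 60 uM to 300 pM; luminescence read after about 2 min.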

Potency, inactive:
c1ccc(COc2ccc(Nc3ncnc4ccc(-c5ccco5)cc34)cc2)cc1
Oc1[nH]c2ccccc2c1C=Nc1ccc(-n2cncn2)cc1
COC(=O)c1sc(-n2cnc3cc(OC)c(OC)cc32)cc1OCc1ccccc1C(F)(F)F
O=S(=O)(CCNCc1ccc(-c2ccc3ncnc(Nc4ccc(OCc5cccc(F)c5)c(Cl)c4)c3c2)o1)c1ccccc1
Nc1nc(-c2cccc(Cl)c2)c(-c2ccc3ncccc3n2)s1
CCn1c(-c2nonc2N)nc2ccncc21
CNC(=O)c1cncc(C=Cc2c(C)cccc2C)c1
COc1cc(Nc2nccc(-c3cnn4ncccc34)n2)cc(OC)c1
FC(F)(F)c1ccc(-c2nn3ncccc3c2-c2ccnc(Nc3ccc4c(c3)OCCO4)n2)cc1
CC1(C)CC(n2cnc(-c3ccc(F)cc3)c2-c2ccnc(N)n2)CC(C)(C)N1
Nc1nonc1-c1nc2cnccc2n1C1CC1
CS(=O)(=O)CCNCc1ccc(-c2ccc3ncnc(Nc4ccc(OCc5ccccc5)cc4)c3c2)o1
Fc1ccc(Oc2nccc(-c3c(-c4ccc(F)cc4)ncn3C3CCNCC3)n2)cc1
COC(=O)Nc1nc2ccc(Oc3ccc(NC(=O)Nc4cc(C(F)(F)F)ccc4F)cc3)cc2s1
N#Cc1ccc2c(-c3ccnc(NC4CC4)n3)c(-c3ccc(F)cc3)nn2c1
N#Cc1ccc(Oc2nccc(-c3c(-c4ccc(F)cc4)ncn3C3CCNCC3)n2)cc1
N#Cc1c(NC(=O)c2cccc3ccccc23)sc2c1CCCC2
CCN1CCC(CC(=O)Nc2n[nH]c3nnc(-c4cccc(F)c4F)cc23)CC1
Cc1nnc(-c2ccc(C)c(-c3ccc(C(=O)Nc4cccc(C#N)c4)cc3)c2)o1
O=C(Nc1n[nH]c2nnc(-c3cccnc3)cc12)C1CC1
Cc1ccc(C(=O)NC2CCCCC2)cc1-c1ccc(C(=O)NCC2CC2)cc1
CS(=O)(=O)CCNCc1ccc(-c2ccc3ncnc(Nc4ccc(OCc5ccccc5)c(Br)c4)c3c2)o1
